# The panel holds about 79,000 compounds, 15% with a hit somewhere; the sample as a whole holds those more often. Values without a mark were called inactive. Active and inactive are the calls of the source. No stated cut-off is given here; in the data, active means growth inhibition above about 70%; inactive means the rest.
# Test: NCI Yeast Anticancer Drug Screen. Data for the bub3 strain (AID 167)
# Conditions: S. cerevisiae bub3 mutant strain, at 50.0 µM, hits give high values
# Procedure, shortened: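 Growth of a checkpoint-deficient yeast mutant is measured after compound exposure. Values represent inhibition relative to vehicle.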
row,SMILES,growth inhibition
1,CCCCCCCCCCCCCCCBr,80.7% (active)
2,CCCCCCCCCCCC(=O)OCC(C)C,-2.1%
3,O[Si](O)(c1ccccc1)c1ccccc1,95.6% (active)
4,O=C(c1ccccc1)C(C(=O)c1ccccc1)c1ccc2ccccc2n1,19.1%
5,O=C1C=CC(=O)N1c1ccccc1[N+](=O)[O-],99.5% (active)
6,CCCCCCCCCCCC(O)=C1C(=O)CC(O)CC1=O (centres undefined),89.7% (active)
7,OCCc1cccc2ccc3ccccc3c12,90.4% (active)
8,O=C1C(=O)C(Cl)=C(Cl)C(Cl)=C1Cl,99.3% (active)
9,O=C1C=CC2C(=O)c3ccccc3C(=O)C2=C1 (centres undefined),45.5%
10,O=C(N(c1ccc(Cl)cc1)c1ccc(Cl)cc1)C(Cl)(Cl)Cl,-1.25%
11,COc1cccc2c1S(=O)(=O)C(c1ccccc1)=CC2=O,99.7% (active)
12,COc1cc(-c2nn3c(=O)n(-c4ccc(Cl)cc4)c(=O)nc3s2)cc(OC)c1OC,3.3%
13,O=[N+]([O-])C1(CO)COC(CCc2ccccc2)OC1 (centres undefined),65.5%
14,COc1ccc(C(=O)CCc2c[nH]c3ccccc23)c(O)c1,23.5%
15,CC/C(=C(\CC)c1ccc(OCCN2CCOCC2)cc1)c1ccc(OCCN2CCOCC2)cc1,79.9% (active)
16,CCCCCCCCCCCN1C(=O)c2ccccc2S1(=O)=O,9.4%
17,CCCCCCCCCCCC(=O)NN,95.3% (active)
18,CCN1CCC(O)(/C=C/c2ccccc2)C(C(=O)/C=C/c2ccccc2)C1 (centres undefined),98.9% (active)
19,NC(=S)NNCCC(=O)Nc1ccccc1C(F)(F)F,65.8%

# Reference: PubChem BioAssay (NCI)
